In the supplement of paper PMC6089552:
Among all 3,200 compounds or so, about 300 (9.4%) showed activity. Shown is part of a subset that was picked to be rich in actives.

System: A673/TR/shEF
Test: cell viability (LOESS-normalised, relative to median of negative controls) (log2 ratio); higher = more viable cells (less compound effect), active = hit call of the paper (over 3 MAD below the median)
Conditions: treatment time: 72 h
Procedure, shortened: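 A673/TR/shEF Ewing sarcoma cells (1,500 per well, 384-well plates) were grown with or without doxycycline to induce EWS-FLI1 shRNA knockdown, starting 24 h before compounds. Library compounds at two or more concentrations, with DMSO controls, were added for three days. Cell viability was read by CellTiter-Glo luminescence on an Envision reader, then LOESS-corrected per plate, divided by the median of negative controls and log2-transformed. Hits were wells at least three median absolute deviations from the median of all screened wells.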

[1] = 0.25 µM, library screen: screen1, EWS-FLI1 expression: high (no doxycycline)
[2] = 0.25 µM, library screen: screen1, EWS-FLI1 expression: low (doxycycline-induced shRNA knockdown)
[3] = 2.5 µM, library screen: screen1, EWS-FLI1 expression: high (no doxycycline)
[4] = 2.5 µM, library screen: screen1, EWS-FLI1 expression: low (doxycycline-induced shRNA knockdown)
[5] = 0.25 µM, library screen: screen2, EWS-FLI1 expression: high (no doxycycline)
[6] = 0.25 µM, library screen: screen2, EWS-FLI1 expression: low (doxycycline-induced shRNA knockdown)
[7] = 2.5 µM, library screen: screen2, EWS-FLI1 expression: high (no doxycycline)
[8] = 2.5 µM, library screen: screen2, EWS-FLI1 expression: low (doxycycline-induced shRNA knockdown)

Measured: cell viability (log2)

CC1(C)C(=O)C=C[C@]2(C)[C@H]3CC[C@@]4(C)[C@H](c5ccoc5)OC(=O)[C@H]5O[C@]54[C@]3(C)[C@H](O)C[C@@H]12
inactive: [1] -0.0265 | [2] 0.039 | [3] 0.0641 | [4] 0.0262

Cc1ccccc1CN1CCN(Cc2ccc(F)cc2)CC1
inactive: [1] 0.0915 | [2] 0.13 | [3] 0.113 | [4] 0.0962

C[C@H]1CC[C@]2(NC1)O[C@H]1C[C@H]3[C@@H]4CC[C@H]5C[C@@H](O[C@@H]6O[C@H](CO)[C@H](O[C@@H]7O[C@H](CO)[C@@H](O)[C@H](O[C@@H]8OC[C@@H](O)[C@H](O)[C@H]8O)[C@H]7O[C@@H]7O[C@H](CO)[C@@H](O)[C@H](O)[C@H]7O)[C@H](O)[C@H]6O)CC[C@]5(C)[C@H]4CC[C@]3(C)[C@H]1[C@@H]2C
inactive: [1] 0.0131 | [2] -0.12
active: [3] -1.17 | [4] -1.98

C[C@@H]1CC[C@@]2(OC1)O[C@H]1[C@@H](O)[C@H]3[C@@H]4CC[C@H]5C[C@@H](O[C@@H]6O[C@H](CO)[C@H](O[C@@H]7O[C@H](CO)C(O)[C@H](O[C@@H]8OC[C@@H](O)[C@H](O)[C@H]8O)[C@H]7O[C@@H]7O[C@H](CO)[C@H](O)[C@H](O[C@@H]8O[C@H](CO)[C@@H](O)[C@H](O)[C@H]8O)[C@H]7O)[C@H](O)[C@H]6O)[C@H](O)C[C@]5(C)[C@H]4CC[C@]3(C)[C@H]1[C@@H]2C (stereo partly specified)
inactive: [1] 0.0473 | [2] 0.00355 | [3] 0.099 | [4] 0.184

C[C@H]1CC[C@]2(NC1)O[C@H]1C[C@H]3[C@@H]4CC[C@H]5C[C@@H](O)CC[C@]5(C)[C@H]4CC[C@]3(C)[C@H]1[C@@H]2C
inactive: [1] 0.0391 | [2] 1.7e-05 | [3] 0.161 | [4] 0.0669

CCNc1nc(Cl)nc(NC(C)C)n1
inactive: [1] 0.143 | [2] 0.0518 | [3] 0.132 | [4] 0.0856

CCC1(C2=NCCN2)Cc2ccccc2O1 (stereo unspecified)
inactive: [5] 0.203 | [6] 0.0265 | [7] 0.184 | [8] 0.0979

CO[C@@H]1C[C@@H](C[C@H]2CC[C@H](C)[C@H]([C@@H](C)C(=O)O)O2)O[C@]2(O[C@](C)([C@H]3CC[C@@](C)([C@@H]4O[C@@H]([C@H]5O[C@@](O)(CO)[C@H](C)C[C@@H]5C)C[C@@H]4C)O3)C[C@H]2C)[C@@H]1C
inactive: [1] 0.0701 | [2] 0.147 | [4] -0.0408
active: [3] -0.685

CC[C@@]1([C@H]2O[C@H]([C@H]3O[C@@](O)(CO)[C@H](C)C[C@@H]3C)C[C@H]2C)CC[C@H]([C@@]2(C)CC[C@]3(C[C@H](O)[C@@H](C)[C@@H]([C@H](C)[C@H](OC)[C@@H](C)C(=O)O)O3)O2)O1
inactive: [1] -0.0386 | [2] 0.12 | [4] 0.0352
active: [3] -0.325

CN1CCc2cc(O)cc3c2C1Cc1ccc(O)c(O)c1-3 (stereo unspecified)
inactive: [5] 0.248 | [6] 0.14 | [7] 0.197 | [8] 0.135

Nc1ccc2c(n1)[nH]c1ccccc12
inactive: [5] 0.156 | [6] 0.0674 | [7] 0.0702 | [8] 0.0934

Nc1ccc(CCN2CCN(c3cccc(C(F)(F)F)c3)CC2)cc1
inactive: [5] 0.0196 | [6] 0.0537 | [7] 0.131 | [8] 0.044

C[C@@H]1C[C@H]2CC(=O)[C@H]3CCCN4CCC[C@H]2[C@]34C1
inactive: [1] 0.103 | [2] 0.0455 | [3] 0.108 | [4] 0.0845

O=P1(N(CCCl)CCCl)NCCCO1 (stereo unspecified)
inactive: 0.025 µM, library screen: screen2, EWS-FLI1 expression: high (no doxycycline) 0.105 | 0.025 µM, library screen: screen2, EWS-FLI1 expression: low (doxycycline-induced shRNA knockdown) 0.0824 | 0.103 µM, library screen: screen3, EWS-FLI1 expression: high (no doxycycline) 0.146 | 0.103 µM, library screen: screen3, EWS-FLI1 expression: low (doxycycline-induced shRNA knockdown) 0.0804 | [1] 0.11 | [2] 0.163 | [5] 0.137 | [6] 0.0863 | 0.308 µM, library screen: screen3, EWS-FLI1 expression: high (no doxycycline) 0.0638 | 0.308 µM, library screen: screen3, EWS-FLI1 expression: low (doxycycline-induced shRNA knockdown) 0.0134 | 0.926 µM, library screen: screen3, EWS-FLI1 expression: high (no doxycycline) 0.0846 | 0.926 µM, library screen: screen3, EWS-FLI1 expression: low (doxycycline-induced shRNA knockdown) 0.061 | [3] 0.228 | [4] 0.17 | [7] 0.122 | [8] 0.0525 | 2.8 µM, library screen: screen3, EWS-FLI1 expression: high (no doxycycline) 0.114 | 2.8 µM, library screen: screen3, EWS-FLI1 expression: low (doxycycline-induced shRNA knockdown) 0.0823 | 8.3 µM, library screen: screen3, EWS-FLI1 expression: high (no doxycycline) 0.0653 | 8.3 µM, library screen: screen3, EWS-FLI1 expression: low (doxycycline-induced shRNA knockdown) 0.1 | 25 µM, library screen: screen2, EWS-FLI1 expression: high (no doxycycline) 0.0276 | 25 µM, library screen: screen2, EWS-FLI1 expression: low (doxycycline-induced shRNA knockdown) 0.165 | 25 µM, library screen: screen3, EWS-FLI1 expression: high (no doxycycline) 0.071 | 25 µM, library screen: screen3, EWS-FLI1 expression: low (doxycycline-induced shRNA knockdown) 0.141

Cc1c(N)nc([C@H](CC(N)=O)NC[C@H](N)C(N)=O)nc1C(=O)N[C@H](C(=O)N[C@H](C)[C@@H](O)[C@H](C)C(=O)N[C@H](C(=O)NCCc1nc(-c2nc(C(=O)NCCC[S+](C)C)cs2)cs1)[C@@H](C)O)[C@@H](OC1OC(CO)C(O)C(O)C1OC1OC(CO)C(O)C(OC(N)=O)C1O)c1cnc[nH]1 (stereo partly specified)
inactive: [1] 0.091 | [2] 0.105 | [3] 0.125 | [4] 0.052

C[C@]12CC[C@H](O)C[C@H]1CC[C@@H]1[C@@H]2[C@H](O)C[C@]2(C)[C@@H](C3=CC(=O)OC3)CC[C@]12O
active: [3] -0.259 | [4] -0.409
inactive: [1] 0.0899 | [2] -0.0779

C[C@]12CC[C@H](O)C[C@H]1CC[C@@H]1[C@@H]2C[C@@H](O)[C@]2(C)[C@@H](C3=CC(=O)OC3)CC[C@]12O
active: [3] -0.488 | [4] -0.691
inactive: [1] 0.0425 | [2] -0.036

C[C@]12CC[C@H](O)C[C@@H]1CC[C@@H]1[C@@H]2CC[C@]2(C)C(=O)CC[C@@H]12
inactive: [1] 0.113 | [2] 0.0515 | [3] 0.101 | [4] 0.0566

C[C@]12CCC3C(CC[C@H]4C[C@H](O)CC[C@]34C)C1CC[C@@H]2O (stereo partly specified)
inactive: [1] 0.158 | [2] 0.216 | [3] 0.201 | [4] 0.106

C[C@]12CC[C@@H](O)C[C@@H]1CC[C@@H]1[C@@H]2CC[C@]2(C)C(=O)CC[C@@H]12
inactive: [1] -0.00242 | [2] -0.00815 | [5] 0.137 | [6] 0.0672 | [3] 0.0414 | [4] 0.0708 | [7] 0.202 | [8] 0.0943

C[C@]12CC[C@H](O)C[C@@H]1CC[C@@H]1[C@@H]2CC[C@]2(C)[C@@H](O)CC[C@@H]12
inactive: [1] 0.128 | [2] 0.00375 | [3] 0.117 | [4] 0.154

CN1C2C[C@H](OC(=O)[C@H](CO)c3ccccc3)CC1[C@@H](O)C2 (stereo partly specified)
inactive: [1] 0.0376 | [2] 0.0137 | [3] 0.116 | [4] 0.0715

C=C1C2CC[C@@]3(C)[C@H](c4ccoc4)OC(=O)C[C@]13O[C@H]1CC(=O)C(C)(C)[C@H](C(OC(C)=O)C(=O)OC)[C@@]21C (stereo partly specified)
inactive: [1] 0.0428 | [2] 0.0583 | [3] 0.106 | [4] 0.119

CN1C2CCC1CC(OC(c1ccccc1)c1ccccc1N)C2 (stereo unspecified)
inactive: [1] 0.0792 | [2] 0.0013 | [5] 0.13 | [6] 0.107 | [3] 0.094 | [4] -0.0817 | [7] 0.165 | [8] 0.125

C[C@@H]1C(=O)O[C@H]2[C@H]1CC[C@@]1(C)C=CC(=O)[C@@]3(C)O[C@@]213
inactive: [1] -0.0341 | [2] 0.0137 | [3] 0.0354 | [4] 0.0553

COP(N)(=O)SC (stereo unspecified)
inactive: [1] 0.148 | [2] 0.0387 | [3] 0.151 | [4] 0.112

COc1cc(C(O)CN)ccc1O (stereo unspecified)
inactive: [5] 0.137 | [6] 0.137 | [7] 0.0316 | [8] 0.00185

c1ccc(N=Nc2ccccc2)cc1
inactive: [1] 0.0795 | [2] 0.0179 | [3] 0.0868 | [4] 0.083

NC(=NCCCC(N)C(=O)O)N[N+](=O)[O-] (stereo unspecified)
inactive: [1] 0.0461 | [2] 0.0355 | [5] 0.174 | [6] -0.00505 | [3] 0.0987 | [4] 0.0962 | [7] 0.128 | [8] 0.0828

CN1C[C@@H](CO)C=C2c3cccc4[nH]cc(c34)C[C@@H]21
inactive: [1] 0.0549 | [2] 0.11 | [3] 0.076 | [4] 0.0565

NC(=O)CN1CC(O)CC1=O (stereo unspecified)
inactive: [5] 0.159 | [6] 0.0927 | [7] 0.0479 | [8] 0.0838

CC[C@@H]1/C=C/C=C/C[C@H](C)[C@@H](O)[C@](C)(O)C(=O)[C@H](C)[C@@H](O)[C@H](C)C(=O)[C@H](C)[C@@H](O)[C@H](C)/C=C/C(=O)O[C@H]2[C@@H](C)[C@@H](CC1)O[C@@]1(CC[C@@H](C)[C@@H](C[C@H](C)O)O1)[C@@H]2C
active: [5] -0.731 | [6] -0.205 | [7] -0.713 | [8] -0.154

NC(CCP(=O)(O)O)C(=O)O (stereo unspecified)
inactive: [5] 0.115 | [6] 0.0812 | [7] 0.106 | [8] 0.13

CC(C)(C#N)O[C@@H]1O[C@H](CO)[C@@H](O)[C@H](O)[C@H]1O
inactive: [1] 0.0597 | [2] 0.0616 | [3] 0.164 | [4] -0.0392

CC(C)NC(C)Cc1ccc(I)cc1 (stereo unspecified)
inactive: [5] 0.0787 | [6] 0.0338 | [7] 0.129 | [8] 0.0526

CCN1C[C@]2(COC)[C@H](O)C[C@H](OC)[C@]34C1[C@H]([C@H](OC)[C@H]23)[C@]1(OC(C)=O)[C@H]2[C@@H](OC(=O)c3ccccc3)[C@](O)(C[C@H]24)[C@@H](OC)[C@@H]1O
inactive: [1] 0.162 | [2] 0.0997 | [3] 0.181 | [4] 0.202
